Among all 360,000 compounds or so, about 6,200 (1.7%) were called active.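 The calls were made as follows: active = inhibition of at least 50% at 20 µM; inactive = the rest.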 For the sample, actives were picked, then their nearest neighbours and some compounds at random.

The test in a line: Peg3 promoter-driven luciferase inhibitors, primary screen, cell-based, HeLa, luciferase luminescence (AID 588405). The following applies: HeLa PEG-Prom luciferase reporter, overnight, at 20 µM, stronger effect = higher value. In general terms: Reporter assays use an easily measured gene product as a stand-in for the process of interest.
Regarding `CC(NC(=O)C(C)(C)C)C(c1cccs1)N1CCN(Cc2ccccc2)CC1` (centres undefined), the inhibition (commonly the relative decrease from the control value, in per cent) was 3.48% (inactive).
Turning to `CC12CCC(=O)C=C1CCC1C2C(O)CC2(C)C1CCC2(O)C(O)CO` (centres undefined), the inhibition was 10.9% (inactive).
As for `COc1ccc(-c2[nH][nH]c(=O)c2NC(=O)c2ccc([N+](=O)[O-])cc2)cc1`, the figure is 9.48% (inactive).
As for `COc1cc(CN2CCNC(=O)C2CC(=O)NCCc2ncccc2C)cc(OC)c1` (centres undefined), the figure is -16.1% (inactive); as for `COCc1cccc(-c2csc(C(O)c3ccc(F)cc3)n2)c1` (centres undefined), -120% (inactive); as for `CC1CCCCC1NC(=O)/C(C#N)=C/C=C/c1ccccc1[N+](=O)[O-]` (centres undefined), 111% (active).
On to `Cc1ccc(N(Cc2cc3ccccc3[nH]c2=O)C(=O)c2cccs2)cc1`, for which the inhibition is 11.2% (inactive).
With `COc1cc(Cn2c3ccc(NC(=O)CC(C)c4ccccc4)cc3c(=O)n2C)ccc1F` (centres undefined) the figure was 12.9% (inactive); with `CN(C)CCNC(=O)c1cccc(-c2cnc3c(NC=O)cc(-c4cccc(C(F)(F)F)c4)cn23)c1`, 98.7% (active); with `CN(Cc1ccc(C(F)(F)F)cc1)C(=O)[C@H]1O[C@@H](n2cnc3c(N)ncnc32)[C@H](O)[C@@H]1O`, 6.54% (inactive).
As for `CCOc1nc(NCCN2CCOCC2)nc(Nc2ccc(C)cc2)n1`, the figure is 5.29% (inactive); as for `COc1ccc(-c2cc(C(=O)N(C)Cc3ccc(OC)c(OC)c3OC)c3ccccc3n2)cc1OC`, 50.1% (active).
With `CCCc1cc(=O)[nH]c(SCC(=O)c2c(N)n(CC(C)C)c(=O)n(C)c2=O)n1` the figure was 54.7% (active); with `COc1ccc(NC(=O)C2Cc3c(-c4ccc(Cl)cc4)ccnc3O2)cc1` (centres undefined), 22.6% (inactive); with `Cc1ccccc1NC(=O)Cc1nc(COC(=O)c2ccc(C(F)(F)F)cc2)cs1`, -7.19% (inactive).
As for `COc1cc(F)ccc1-c1cc(C(=O)NCC2CCCCC2)[nH]n1`, the inhibition was -33.4% (inactive).
With `COc1cc(NC(=O)c2cc(-c3ccc(F)cc3OC(C)C)n[nH]2)cc(OC)c1OC` the figure was 33.7% (inactive); with `CCOc1cc(N2CCOCC2)c(OCC)cc1NC(=O)COc1cccc2cccnc12`, 109% (active).
As for `COc1cc(Cl)c(C)cc1NC(=O)CSc1nnc(-c2ccco2)n1CC(C)C`, the figure is 12.4% (inactive); as for `CC(CN1CCCCC1)OC(=O)c1ccccc1Cl` (centres undefined), -5.2% (inactive).
As for `CC1(C(=O)NS(=O)(=O)c2cccc(OC(F)F)c2)CCN1C(=O)COc1ccc(Cl)cc1` (centres undefined), the figure is -1.93% (inactive).
Turning to `O=C(Nc1ccc2ccccc2c1[N+](=O)[O-])c1ccccc1`, the inhibition was -223% (inactive).
As for `Cc1cc2nc(-c3ccc(Cl)cc3)c(Cc3cccc(F)c3)n2c(C)c1Br`, the figure is -7.74% (inactive); as for `NCCCCC(C(=O)O)N(C(=O)OCc1ccccc1)C(=O)OCc1ccccc1` (centres undefined), 5.74% (inactive).
As for `CCCN1CCN(C(=O)Cn2ncc3ccccc32)CC1`, the figure is 6.83% (inactive).
With `CCn1cc(C(=O)NCC2COc3ccccc3O2)c2cc(OC)c(OC)cc2c1=O` (centres undefined) the figure was 8.43% (inactive); with `CCCc1nc(N2CCN(C)CC2)c2sc(=S)n(-c3ccccc3)c2n1`, 30.8% (inactive).
Take `Cc1nc(Nc2ccccc2F)c2nnn(Cc3ccccc3Cl)c2n1`: the inhibition was 8.32% (inactive).
Consider `COc1cc(/C=C/C2=CC(C)(C)NC(=S)N2)cc(OC)c1OC`, for which the inhibition was 4.8% (inactive).
With `O=C(Nc1ccc(F)cc1)Nc1nnc([C@H]2C[C@H](O)[C@@H](CO)O2)s1` the figure was -5.07% (inactive); with `NC(c1csc(NC(=O)Nc2cccc(C(F)(F)F)c2)n1)C1CCCCC1` (centres undefined), 111% (active).
As for `COc1ccccc1N(C)S(=O)(=O)c1ccc(Cl)c(C(=O)N2CCC(C(N)=O)CC2)c1`, the figure is -7.62% (inactive); as for `CCc1nc2ccc(C(=O)NC3CCN(Cc4ccccc4)CC3)cn2c1N(C)CCN1CCOCC1`, -22.2% (inactive).
`CCc1ccc(CNC(=O)C2CC(=O)N(CCc3ccc(C)cc3)C2)cc1` (centres undefined): the inhibition is 7.77% (inactive).
`CC1CN(S(=O)(=O)c2ccc(C(=O)Nc3sccc3C(N)=O)cc2)CC(C)O1` (centres undefined): the inhibition is 32.5% (inactive).
With `CCNC(=O)C1(C)CCCN(C(=O)c2c(C)noc2C)C1` (centres undefined) the figure was -5.02% (inactive); with `C/C(=N\NC(=O)c1ccccc1F)c1ccccn1`, -1.8% (inactive).
As for `CC(=O)N1CC(C)c2scc(C)[n+]2-c2ccccc21` (centres undefined), the figure is 5.89% (inactive).
With `COc1cccc(CNc2nc(NCc3cccs3)nc3ccsc23)c1` the figure was 57.2% (active); with `O=C(/C=C/c1ccc(Cl)cc1)Nc1ccc(Br)cn1`, -33.7% (inactive); with `CC1(C(=O)Nc2cccc(Oc3ccccc3)c2)CCN1Cc1ccccc1Cl` (centres undefined), 18.7% (inactive).
Turning to `O=C(Nc1ccccc1)c1nnsc1S(=O)(=O)c1ccc(Cl)cc1`, the inhibition is 67.4% (active).
Consider `COc1ccc([N+](=O)[O-])cc1NCC(=O)c1ccc(C)cc1`, for which the inhibition was -17.2% (inactive).
With `COc1ccc(CCn2ccc(O)c(Cc3ccc(Cl)cc3Cl)c2=O)cc1OC` the figure was 6.97% (inactive); with `COc1cc(C(O)c2nc(-c3cnn(C)c3)cs2)ccc1F` (centres undefined), 9.83% (inactive); with `CCOC(=O)CNC(=O)/C(=C\c1ccc(F)cc1)NC(=O)c1ccccc1`, 10.4% (inactive).
With `O=C(NCc1cccc(C(F)(F)F)c1)c1ccc2sc(COCCO)nc2c1`, the inhibition is -51.8% (inactive).
As for `COC(=O)c1ccc(OCC(=O)NC(C)(C)C)cc1`, the figure is -42.5% (inactive); as for `Cc1cc2oc(=O)cc(CN(C)Cc3ccccc3)c2cc1Cl`, -133% (inactive).
In the case of `CCNC(=O)C1CCCN(C(=O)c2cc(F)ccc2C)CC1` (centres undefined), the inhibition is 2.54% (inactive).
As to `COc1ccc(C2=NO[C@@H]3C(=O)N(Cc4ccccc4)C(=O)[C@H]23)cc1OC`, the inhibition is 21.8% (inactive).
As for `COCCn1c(=S)[nH]c2cc(C(=O)NCCc3ccc(OC)c(OC)c3)ccc2c1=O`, the figure is 17.6% (inactive); as for `CCn1cc(CN2CCC(C(=O)Nc3cccc(-c4cccc(Cl)c4)c3)CC2)cn1`, 54.4% (active); as for `Cc1cccc(N2CC(C(=O)Nc3ccccc3N3CCCC3)CC2=O)c1C` (centres undefined), 20.1% (inactive).
With `CC(=O)c1nn(-c2ccccc2)c(=Nc2ccccc2)cc1C` the figure was 1.9% (inactive); with `CCOC(=O)c1[nH]c2ccccc2c1N=C(C)N(CC)CC`, 12.3% (inactive).
For the compound `O=c1c2cc(Br)ccc2nc(-c2cccc(Cl)c2)n1O`, the inhibition was 31.2% (inactive).
With `CC1(Oc2ccccc2-c2ccno2)CCN(Cc2ccc(-c3ccccc3)o2)C1` (centres undefined) the figure was 0.4% (inactive); with `CC(C)n1cnc2c(Nc3cccc(Cl)c3)nc(N(CCO)CCCO)nc21`, 96.1% (active).

Values taken from PubChem BioAssay AID588405 (Sanford-Burnham Center for Chemical Genomics, 2011).
